We go through 3 compounds from PubChem BioAssay (EPA / NIEHS).

Read-out in assay [1]: Fatty acid synthase (Homo sapiens) (UniProt P49327)
Put plainly: LTEA_HepaRG_FASN: Life Technologies and Expression Analysis (LTEA) Assay for Fatty Acid Synthase (FASN) using HepaRG (AID 2283448). As to conditions: mRNA level, 48 h; actives raise or lower the signal. An outline of the steps: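 Differentiated human HepaRG cells were exposed for 48 h in serum-free induction medium to eight half-log concentrations up to 100 uM in 0.5% DMSO, in duplicate. FASN mRNA was quantified by TaqMan qRT-PCR, normalized to ACTB/GAPDH/POLR2A, and fitted bidirectionally against DMSO.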

Read-out in assay [2]: Cyclin D2 (CCND2), CCND2 (gene 894)
Put plainly: LTEA_HepaRG_CCND2: Life Technologies and Expression Analysis (LTEA) Assay for Cyclin D2 (CCND2) using HepaRG (AID 2283449).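 Also: CCND2 transcript measured by TaqMan qRT-PCR and normalised to three housekeeping genes.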 As to conditions: mRNA level, 48 h; actives raise or lower the signal. An outline of the steps:
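Chemicals in 0.5% DMSO, eight half-log concentrations from 100 uM top, were applied in duplicate for 48 h to human HepaRG cells in serum-free induction medium. CCND2 mRNA by TaqMan qRT-PCR, normalised to ACTB/GAPDH/POLR2A; bidirectional fit versus DMSO.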

Read-out in assay [3]: Cyclin Dependent Kinase Inhibitor 1A (CDKN1A), CDKN1A (gene 1026)
Put plainly: LTEA_HepaRG_CDKN1A: Life Technologies and Expression Analysis (LTEA) Assay for Cyclin Dependent Kinase Inhibitor 1A (CDKN1A) using HepaRG (AID 2283450). The settings on record: mRNA level, 48 h; actives raise or lower the signal. An outline of the steps:
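Gain or loss of CDKN1A transcript is scored by bidirectional fitting against 0.5% DMSO vehicle. Human HepaRG cultures receive chemicals for 48 h across an 8-point series peaking at 100 uM; expression comes from qRT-PCR.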

Read-out in assay [4]: Cyclin D1 (CCND1), CCND1 (gene 595)
The experiment in a line: LTEA_HepaRG_CCND1: Life Technologies and Expression Analysis (LTEA) Assay for Cyclin D1 (CCND1) using HepaRG (AID 2283451). The settings on record: mRNA level, 48 h; actives raise or lower the signal. In a few lines:
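Expression change is measured by qRT-PCR in HepaRG cells after 48 h treatment across eight concentrations topping at 100 uM, with duplicate wells and DMSO (0.5%) serving as baseline for bidirectional fitting.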

Read-out in assay [5]: catalase (CAT), CAT (gene 847)
Put plainly: LTEA_HepaRG_CAT: Life Technologies and Expression Analysis (LTEA) Assay for catalase (CAT) using HepaRG (AID 2283452). As to conditions: mRNA level, 48 h; actives raise or lower the signal. In a few lines: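 HepaRG cells in serum-free induction medium, 0.5% DMSO vehicle, exposed 48 h in duplicate over 8 half-log concentrations from 100 uM. CAT mRNA measured by qRT-PCR, normalized to ACTB, GAPDH, POLR2A; bidirectional fit versus DMSO.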

Read-out in assay [6]: flavin-containing dimethylaniline monooxygenases 3 (FMO3), FMO3 (gene 2328)
Put plainly: LTEA_HepaRG_FMO3: Life Technologies and Expression Analysis (LTEA) Assay for flavin-containing dimethylaniline monooxygenases 3 (FMO3) using HepaRG (AID 2283453). As to conditions: mRNA level, 48 h; actives raise or lower the signal. An outline of the steps:
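HepaRG, 48 h exposure, 8-pt half-log series from 100 uM, 0.5% DMSO vehicle, duplicates; FMO3 transcript by Fluidigm TaqMan qRT-PCR, housekeeping-normalized; gain/loss fit vs DMSO.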

Read-out in assay [7]: Cytochrome P450 (CYP1A1), CYP1A1 (gene 1543)
The experiment in a line: LTEA_HepaRG_CYP1A1: Life Technologies and Expression Analysis (LTEA) Assay for Cytochrome P450 (CYP1A1) using HepaRG (AID 2283454). As to conditions: mRNA level, 48 h; actives raise or lower the signal. An outline of the steps: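 Using HepaRG cultures with 0.5% DMSO as vehicle, eight-concentration exposures (max 100 uM) lasted 48 h. Transcript levels were measured by TaqMan qRT-PCR and normalized to ACTB, GAPDH and POLR2A.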

Read-out in assay [8]: CFLAR gene, CFLAR (gene 8837)
Put plainly: LTEA_HepaRG_CFLAR: Life Technologies and Expression Analysis (LTEA) Assay for CFLAR gene using HepaRG (AID 2283455). As to conditions: mRNA level, 48 h; actives raise or lower the signal. An outline of the steps:
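Differentiated HepaRG cells in serum-free induction medium were exposed 48 h in duplicate to eight half-log concentrations up to 100 uM in 0.5% DMSO; mRNA measured by TaqMan qRT-PCR, normalized to ACTB, GAPDH, POLR2A; bidirectional fitting versus DMSO.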

Read-out in assay [9]: Forkhead box O1 (FOXO1), FOXO1 (gene 2308)
Put plainly: LTEA_HepaRG_FOXO1: Life Technologies and Expression Analysis (LTEA) Assay for Forkhead box O1 (FOXO1) using HepaRG (AID 2283456). As to conditions: mRNA level, 48 h; actives raise or lower the signal. An outline of the steps:
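Differentiated HepaRG cells, in serum-free induction medium with 0.5% DMSO, exposed 48 h in duplicate to 8-point half-log series from 100 uM. FOXO1 mRNA measured by TaqMan qRT-PCR, normalized to ACTB, GAPDH, POLR2A; bidirectional fit versus DMSO.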

The nature of assay [10]: CEETOX_H295R_TESTO: CeeTox H295R High-throughput Steroidogenesis Assay for Testosterone (TESTO) (AID 2283457).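 As to AC50: cells exposed to chemicals for 48 h before medium collection.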 The settings on record: actives raise or lower the signal. In a few lines: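 Steroidogenesis in H295R cells following OECD 456 with minor changes; 48 h exposure. Medium testosterone by HPLC-MS/MS, DMSO as baseline, with MTT viability run in parallel.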
Read-out in assay [11]: growth arrest and DNA damage 45 (GADD45A), GADD45A (gene 1647)
Put plainly: LTEA_HepaRG_GADD45A: Life Technologies and Expression Analysis (LTEA) Assay for growth arrest and DNA damage 45 (GADD45A) using HepaRG (AID 2283458). As to conditions: mRNA level, 48 h; actives raise or lower the signal. An outline of the steps:
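Differentiated HepaRG cells were exposed in duplicate for 48 h in serum-free induction medium to 8-point half-log concentrations up to 100 uM in 0.5% DMSO. GADD45A mRNA was measured by TaqMan qRT-PCR, normalized to ACTB, GAPDH and POLR2A, with bidirectional fitting versus DMSO.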

Read-out in assay [12]: Forkhead box O3 (FOXO3), FOXO3 (gene 2309)
The experiment in a line: LTEA_HepaRG_FOXO3: Life Technologies and Expression Analysis (LTEA) Assay for Forkhead box O3 (FOXO3) using HepaRG (AID 2283459). The settings on record: mRNA level, 48 h; actives raise or lower the signal. In a few lines: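 Differentiated human HepaRG cells, 48 h post-plating, exposed in duplicate for 48 h in serum-free induction medium; 8-point half-log series from 100 uM in 0.5% DMSO. FOXO3 mRNA by TaqMan qRT-PCR, normalized to ACTB/GAPDH/POLR2A; bidirectional fit versus DMSO.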

Read-out in assay [13]: ABC Transporter (ABCB1), ABCB1 (gene 5243)
The experiment in a line: LTEA_HepaRG_ABCB1: Life Technologies and Expression Analysis (LTEA) Assay for ABC Transporter (ABCB1) using HepaRG (AID 2283460). As to conditions: mRNA level, 48 h; actives raise or lower the signal. An outline of the steps: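 HepaRG cells exposed in duplicate for 48 h in serum-free induction medium to eight half-log concentrations up to 100 uM in 0.5% DMSO. ABCB1 mRNA quantified by qRT-PCR, normalised to ACTB, GAPDH and POLR2A; fitted bidirectionally versus DMSO.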

Read-out in assay [14]: growth arrest and DNA damage 45 (GADD45B), GADD45B (gene 4616)
The experiment in a line: LTEA_HepaRG_GADD45B: Life Technologies and Expression Analysis (LTEA) Assay for growth arrest and DNA damage 45 (GADD45B) using HepaRG (AID 2283461). The settings on record: mRNA level, 48 h; actives raise or lower the signal. In a few lines:
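Human HepaRG monolayers receive chemicals for 48 h at eight half-log concentrations, highest 100 uM, in 0.5% DMSO. Expression is measured by TaqMan qRT-PCR and normalized to ACTB, GAPDH and POLR2A.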

Read-out in assay [15]: ABC Transporter (ABCC3), ABCC3 (gene 8714)
The experiment in a line: LTEA_HepaRG_ABCC3: Life Technologies and Expression Analysis (LTEA) Assay for ABC Transporter (ABCC3) using HepaRG (AID 2283462). As to conditions: mRNA level, 48 h; actives raise or lower the signal. In a few lines: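 Transcriptional change of ABCC3 in HepaRG after 48 h treatment, determined by qRT-PCR normalized to endogenous controls. Concentrations spanned eight half-log steps to 100 uM in 0.5% DMSO.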

Read-out in assay [16]: ABC Transporter (ABCB11), ABCB11 (gene 8647)
Put plainly: LTEA_HepaRG_ABCB11: Life Technologies and Expression Analysis (LTEA) Assay for ABC Transporter (ABCB11) using HepaRG (AID 2283463). The settings on record: mRNA level, 48 h; actives raise or lower the signal. An outline of the steps: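 Differentiated human HepaRG cells in serum-free induction medium, dosed in duplicate for 48 h. Eight-point half-log series from 100 uM in 0.5% DMSO; ABCB11 mRNA by qRT-PCR, normalized to ACTB, GAPDH, POLR2A, fitted bidirectionally versus DMSO.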

Read-out in assay [17]: Broad substrate specificity ATP-binding cassette transporter ABCG2 (Homo sapiens) (UniProt Q9UNQ0)
Put plainly: LTEA_HepaRG_ABCG2: Life Technologies and Expression Analysis (LTEA) Assay for ABC Transporter (ABCG2) using HepaRG (AID 2283465). The settings on record: mRNA level, 48 h; actives raise or lower the signal. An outline of the steps: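 Differentiated HepaRG cells were exposed for 48 h in serum-free induction medium to 8 half-log concentrations, top 100 uM, in 0.5% DMSO. ABCG2 mRNA was measured by qRT-PCR, normalized to ACTB, GAPDH and POLR2A, with bidirectional fitting versus DMSO.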

Read-out in assay [18]: ATP-citrate lyase (ACLY), ACLY (gene 47)
The experiment in a line: LTEA_HepaRG_ACLY: Life Technologies and Expression Analysis (LTEA) Assay for ATP-citrate lyase (ACLY) using HepaRG (AID 2283466). The settings on record: mRNA level, 48 h; actives raise or lower the signal. In a few lines:
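Differentiated HepaRG cells exposed 48 h in serum-free induction medium to eight half-log concentrations up to 100 uM in 0.5% DMSO, duplicates. Transcript measured by Fluidigm TaqMan qRT-PCR, normalized to ACTB, GAPDH, POLR2A; bidirectional fit versus DMSO.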

Read-out in assay [19]: Peroxisomal acyl-coenzyme A oxidase 1 (ACOX1) gene, ACOX1 (gene 51)
Put plainly: LTEA_HepaRG_ACOX1: Life Technologies and Expression Analysis (LTEA) Assay for Peroxisomal acyl-coenzyme A oxidase 1 (ACOX1) gene using HepaRG (AID 2283467). The settings on record: mRNA level, 48 h; actives raise or lower the signal. In a few lines: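 HepaRG cells, plated 48 h then switched to serum-free induction medium, were exposed in duplicate for 48 h to 8-point half-log concentrations up to 100 uM in 0.5% DMSO. ACOX1 mRNA was measured by qRT-PCR, normalized to ACTB/GAPDH/POLR2A, and fitted bidirectionally versus DMSO.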

The structures appear in SMILES notation. Calls of active or inactive are those of the source. The calls were made as follows: active = hit-call score of the fitted dose curve at least 0.9, where 1 is the maximum; inactive = score below 0.9.

Fatty acid synthase (Homo sapiens), sequence (P49327 whole entry, looked up): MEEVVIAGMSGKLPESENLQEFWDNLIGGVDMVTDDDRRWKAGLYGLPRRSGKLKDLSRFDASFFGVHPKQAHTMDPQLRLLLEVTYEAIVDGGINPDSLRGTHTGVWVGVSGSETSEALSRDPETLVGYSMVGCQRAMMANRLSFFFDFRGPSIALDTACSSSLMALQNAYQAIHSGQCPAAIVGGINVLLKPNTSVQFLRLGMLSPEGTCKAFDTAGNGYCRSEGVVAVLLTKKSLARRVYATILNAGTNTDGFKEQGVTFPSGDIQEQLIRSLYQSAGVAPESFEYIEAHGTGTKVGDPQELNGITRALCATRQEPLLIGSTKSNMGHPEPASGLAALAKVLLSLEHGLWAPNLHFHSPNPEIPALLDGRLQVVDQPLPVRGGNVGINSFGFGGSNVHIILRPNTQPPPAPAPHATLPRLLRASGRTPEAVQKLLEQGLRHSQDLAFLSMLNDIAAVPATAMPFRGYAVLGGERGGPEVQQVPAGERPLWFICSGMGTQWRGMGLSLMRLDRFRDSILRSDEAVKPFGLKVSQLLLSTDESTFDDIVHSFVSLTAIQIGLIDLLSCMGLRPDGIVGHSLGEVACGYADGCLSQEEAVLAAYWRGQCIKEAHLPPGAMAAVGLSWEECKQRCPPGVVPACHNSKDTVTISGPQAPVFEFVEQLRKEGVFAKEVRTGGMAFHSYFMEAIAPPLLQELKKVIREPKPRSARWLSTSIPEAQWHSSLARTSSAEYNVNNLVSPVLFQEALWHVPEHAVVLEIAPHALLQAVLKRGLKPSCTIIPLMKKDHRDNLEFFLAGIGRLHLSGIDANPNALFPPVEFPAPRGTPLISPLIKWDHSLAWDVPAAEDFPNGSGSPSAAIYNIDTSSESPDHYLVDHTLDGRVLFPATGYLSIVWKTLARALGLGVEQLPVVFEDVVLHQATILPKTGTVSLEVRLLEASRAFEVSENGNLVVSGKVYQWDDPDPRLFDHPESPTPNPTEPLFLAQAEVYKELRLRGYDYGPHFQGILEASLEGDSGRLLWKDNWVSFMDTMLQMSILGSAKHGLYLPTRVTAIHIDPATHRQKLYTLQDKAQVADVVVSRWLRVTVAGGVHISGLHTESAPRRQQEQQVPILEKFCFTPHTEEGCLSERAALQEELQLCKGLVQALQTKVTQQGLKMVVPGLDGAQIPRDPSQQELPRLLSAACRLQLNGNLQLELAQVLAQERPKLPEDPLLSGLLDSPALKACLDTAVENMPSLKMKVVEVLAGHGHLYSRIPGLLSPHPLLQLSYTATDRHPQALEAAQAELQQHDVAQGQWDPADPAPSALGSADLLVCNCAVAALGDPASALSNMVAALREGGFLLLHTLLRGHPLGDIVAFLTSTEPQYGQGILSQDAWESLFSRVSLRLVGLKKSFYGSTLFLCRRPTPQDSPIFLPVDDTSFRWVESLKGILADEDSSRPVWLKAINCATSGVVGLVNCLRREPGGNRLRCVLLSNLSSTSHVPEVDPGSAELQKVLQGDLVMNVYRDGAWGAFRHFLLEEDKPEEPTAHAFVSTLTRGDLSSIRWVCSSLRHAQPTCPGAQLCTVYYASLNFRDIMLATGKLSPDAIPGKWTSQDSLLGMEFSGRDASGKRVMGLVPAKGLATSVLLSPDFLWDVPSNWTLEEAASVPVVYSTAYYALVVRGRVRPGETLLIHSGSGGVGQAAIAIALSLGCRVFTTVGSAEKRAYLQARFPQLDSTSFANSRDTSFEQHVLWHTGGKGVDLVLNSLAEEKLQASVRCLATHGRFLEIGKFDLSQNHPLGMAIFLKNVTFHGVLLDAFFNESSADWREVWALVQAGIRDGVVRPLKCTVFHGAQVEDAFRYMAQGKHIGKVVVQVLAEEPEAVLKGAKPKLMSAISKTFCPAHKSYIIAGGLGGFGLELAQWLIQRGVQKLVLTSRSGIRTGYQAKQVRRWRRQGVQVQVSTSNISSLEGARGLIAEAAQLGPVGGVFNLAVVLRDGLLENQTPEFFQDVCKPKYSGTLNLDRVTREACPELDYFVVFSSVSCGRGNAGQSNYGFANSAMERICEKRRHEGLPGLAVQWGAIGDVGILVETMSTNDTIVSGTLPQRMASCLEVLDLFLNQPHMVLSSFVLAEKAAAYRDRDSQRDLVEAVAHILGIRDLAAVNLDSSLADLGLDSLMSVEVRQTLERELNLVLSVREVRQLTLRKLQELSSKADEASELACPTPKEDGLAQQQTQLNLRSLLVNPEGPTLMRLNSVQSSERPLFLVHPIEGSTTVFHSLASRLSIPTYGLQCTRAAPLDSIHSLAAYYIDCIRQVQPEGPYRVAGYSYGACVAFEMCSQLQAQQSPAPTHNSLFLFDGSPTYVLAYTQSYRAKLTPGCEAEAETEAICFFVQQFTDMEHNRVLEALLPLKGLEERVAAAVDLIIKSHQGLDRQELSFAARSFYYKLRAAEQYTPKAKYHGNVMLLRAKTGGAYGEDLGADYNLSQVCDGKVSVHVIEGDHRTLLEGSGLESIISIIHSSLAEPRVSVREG
Broad substrate specificity ATP-binding cassette transporter ABCG2 (Homo sapiens), sequence (Q9UNQ0 whole entry, looked up): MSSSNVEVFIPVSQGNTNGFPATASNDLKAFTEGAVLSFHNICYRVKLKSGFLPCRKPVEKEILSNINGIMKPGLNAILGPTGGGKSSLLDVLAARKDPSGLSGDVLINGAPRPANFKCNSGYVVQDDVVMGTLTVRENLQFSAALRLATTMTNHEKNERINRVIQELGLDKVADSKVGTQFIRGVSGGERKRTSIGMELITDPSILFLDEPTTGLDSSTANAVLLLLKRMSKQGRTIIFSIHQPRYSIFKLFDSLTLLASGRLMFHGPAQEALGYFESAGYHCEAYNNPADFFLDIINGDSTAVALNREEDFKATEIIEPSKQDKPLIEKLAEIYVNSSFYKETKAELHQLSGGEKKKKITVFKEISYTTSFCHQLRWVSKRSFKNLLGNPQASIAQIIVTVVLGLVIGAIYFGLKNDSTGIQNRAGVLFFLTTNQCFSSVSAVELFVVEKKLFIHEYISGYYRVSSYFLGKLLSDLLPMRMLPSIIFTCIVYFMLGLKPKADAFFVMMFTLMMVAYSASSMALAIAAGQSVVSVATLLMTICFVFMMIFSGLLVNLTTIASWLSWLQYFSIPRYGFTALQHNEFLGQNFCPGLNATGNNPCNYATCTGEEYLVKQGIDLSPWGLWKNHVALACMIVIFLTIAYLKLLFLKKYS

For `O=C(NC(=O)c1c(F)cccc1F)Nc1cc(Cl)c(OC(F)(F)C(F)F)c(Cl)c1`, the AC50 in assay [1] was 50 µM (active); in [6] it was 50 µM (active); in [7], 3.34 µM (active); in assay [16], 50 µM (active). Also, the outcome in assay [2], in [3], in assay [4], in assay [5], in assay [8] and in assay [9] was inactive. The compound was called inactive in assay [10], in assay [11], in assay [12], in assay [13], in assay [14] and in assay [15]. For the same compound, the call in assay [17], in [18] and in assay [19] was inactive.
With `O=C(N[C@H]1CN2CCC1CC2)c1cc2ccoc2cn1`, the call in assay [1], in [2], in [3], in assay [4], in assay [5] and in assay [6] was inactive. Further, the outcome in [8], in assay [9], in [11], in assay [12], in assay [13] and in [14] was inactive. Moreover, the compound was classed as inactive in [15], in [16], in [17], in assay [18] and in [19]. Also, the concentration at half-maximal activity (AC50) in assay [7] is 50 µM (active).
In the case of `CCC(=O)O[C@H]1CC[C@H]2[C@@H]3CCC4=CC(=O)CC[C@]4(C)[C@H]3CC[C@]12C`, the result in assay [1], in [2], in assay [3], in assay [4], in [5] and in assay [6] was inactive. The compound was classed as inactive in [8], in assay [11], in [12], in [13], in assay [15] and in [17]. Besides, the outcome in [18] and in assay [19] was inactive. For the same compound, the AC50 in assay [7] was 13.1 µM (active); in assay [10] it was 3.77 µM (active); in [14], 0.101 µM (active); in [16] it was 9.78 µM (active).

As a reminder, the AC50 is the midpoint of the concentration-response curve, whichever way the signal moves.
